Experimental data as given in PubChem BioAssay AID686979 (National Center for Advancing Translational Sciences (NCATS), 2013).
The campaign covered roughly 420,000 compounds. About 50,000 (12%) were called active. About 26% were inconclusive and are not listed. Calls follow the shape of the dose curve; as a rule, active = well fitted inhibition curve with a large enough effect; inconclusive = small, poorly fitted or top-dose-only effect; inactive = flat fitted curve, though single readings scatter. The entries come from a sample that favours actives as a whole.

assay: qHTS for Inhibitors of human tyrosyl-DNA phosphodiesterase 1 (TDP1): qHTS in cells in presence of CPT; conditions: chicken DT40 Tdp1-/-;hTDP1 cells + 20 nM CPT, ATP luminescence, 48 h; series mostly up to 46.2 µM; activity change, negative = growth inhibition: at the top concentration; also: nearly all actives have a fitted effect of over 55% in size
Method in brief: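 Cell growth measured by CellTiter-Glo luminescence after a minimum 48 h, 37 C compound exposure with 20 nM CPT in Tdp1-knockout DT40 cells stably expressing hTDP1, seeded 400/well; qHTS titration format.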
% is scaled to controls: 0 for no effect and ±100 for the full control effect; potency is read from the fitted curve at half-maximal effect.

Row | SMILES | activity change, negative = growth inhibition | Potency
1 | CCc1nc2c(OCc3ccc(C(=O)OC)cc3)cccn2c1N(C)C(=O)C(C)C |  | 20.6 µM (active)
2 | O=C(CCC(=O)OCc1cccc(C(=O)Oc2ccccc2)c1)Nc1cccc2ccccc12 | -26.9% (inactive) | 
3 | CCC1CCCCN1C(=S)NC(=O)c1ccco1 (stereo not given) | 0.583% (inactive) | 
4 | CCNS(=O)(=O)c1ccc(CCC(=O)N2CCN(c3cc(Cl)ccc3C)CC2)cc1 |  | 13 µM (active)
5 | O=C(COc1ccc(-c2ccccc2)cc1)NN=C1CCCC1 | 6.33% (inactive) | 
6 | Cc1onc(C(=O)Nc2ccc3c(c2)OCO3)c1[N+](=O)[O-] | -30.1% (inactive) | 
7 | CC1CCN(C(=O)Cn2cc(C(=O)c3ccco3)c3ccccc32)CC1 | -12.7% (inactive) | 
8 | COc1cc([N+](=O)[O-])ccc1NC(=O)CN1CCCC1 | 2.13% (inactive) | 
9 | CCc1ccc2c(c1)C1(NN=C(c3ccccc3)S1)C(=O)N2 (stereo not given) |  | 2.91 µM (active)
10 | CCOC(=O)c1cc(-c2nnc(-c3cc(OC)c(OC)c(OC)c3)o2)c(C)nc1C |  | 16.4 µM (active)
11 | COc1ccc(CNC(=O)COC(=O)C(CCSC)N2C(=O)c3ccccc3C2=O)cc1 (stereo not given) | -1.64% (inactive) | 
12 | O=c1c(CCc2ccccc2)nc2cncnc2n1C1CC1 | 2.45% (inactive) | 
13 | Cc1ccc(Oc2cc(NC(=O)CCCn3nc(C)c([N+](=O)[O-])c3C)cc([N+](=O)[O-])c2)cc1 |  | 16.4 µM (active)
14 | Cc1cc(C)c(S(=O)(=O)N(C)CC(=O)NCC2CCCO2)c(C)c1 (stereo not given) | -8.5% (inactive) | 
15 | CCn1ccnc1CN(C)C(=O)c1ccc2nc(Cc3ccc(OC)cc3)oc2c1 | -18.1% (inactive) | 
16 | NC(=O)C1CCN(C(=O)c2ccc3c(=O)n(Cc4cccc(Br)c4)c(=S)[nH]c3c2)CC1 | -0.901% (inactive) | 
17 | COc1ccc(-c2nc3c(c(SCC(=O)Nc4ccc(C(=O)O)cc4)n2)Cc2ccccc2O3)cc1 | -18.6% (inactive) | 
18 | Cc1ccc(S(=O)(=O)N2CCN(c3ccccc3)CC2)cc1C | 4.16% (inactive) | 
19 | COc1nc(-c2ccc(Cl)cc2)ccc1-c1noc(-c2cccs2)n1 | 2.91% (inactive) | 
20 | C#CCOCCOCCOCCNc1nc(N2CCN(C(=O)[C@H](CCC(=O)O)n3cc(CN)nn3)CC2)nc(N2CCN(C(=O)[C@H](CCC(=O)O)n3cc(CN)nn3)CC2)n1 | 33% (inactive) | 
21 | CCOC(=O)c1c(NC(=S)Nc2ccccc2C)sc2c1CCC2 | -2.49% (inactive) | 
22 | CC(Oc1ccc2ccccc2c1)C(=O)NNC(=S)NC(=O)c1ccco1 (stereo not given) |  | 23.1 µM (active)

Row | SMILES | activity change, negative = growth inhibition | Potency
23 | CCOC(=O)CSc1nnc(NC(=O)C2CC(=O)N(c3ccc(F)cc3)C2)s1 (stereo not given) | -2.28% (inactive) | 
24 | COc1cccc(NC(=O)COc2cc(C)cc3oc(=O)cc(C)c23)c1 | -0.0121% (inactive) | 
25 | CCCCNS(=O)(=O)CCNCc1ccccc1OC | -6.55% (inactive) | 
26 | CC1CCCN(S(=O)(=O)c2ccc(-c3ccc(=O)[nH]n3)o2)C1 (stereo not given) | -5.64% (inactive) | 
27 | COc1ccc(CCNC(=O)CCn2c(=O)oc3ccccc32)cc1OC | -8.19% (inactive) | 
28 | COc1cc(NC(=O)CCn2nc(C)cc2C)cc(OC)c1OC | -14.5% (inactive) | 
29 | Cc1cc(NC(=O)/C=C/C(=O)N(CC(=O)NC2CCCC2)c2ccc(F)cc2)no1 | 8.35% (inactive) | 
30 | COc1cccc(CNC(=O)CCN2C(=S)NC(C)(C)CC2C)c1 (stereo not given) | -8.76% (inactive) | 
31 | O=S(=O)(/N=C(/Nc1ccccn1)c1ccccc1)c1ccc(Cl)cc1 | 3.49% (inactive) | 
32 | COc1ccc(Nc2nc(NCc3ccco3)nc(N/N=C/c3ccccc3Cl)n2)cc1 |  | 20.6 µM (active)
33 | COc1ccc2c(CC(=O)N3CCc4cc(OC)c(OC)cc4C3)coc2c1 | -2.85% (inactive) | 
34 | COc1ccc(OC)c(-n2c(=S)[nH]c3cc(C(=O)N4CCCCC4)ccc3c2=O)c1 | -5.5% (inactive) | 
35 | CC(C)c1ccc(NS(=O)(=O)c2ccc3[nH]cc(C(=O)NC4CCCC4)c(=O)c3c2)cc1 | 0.142% (inactive) | 
36 | O=C(Cn1nc([N+](=O)[O-])nc1Br)NC1CCCCC1 | -3.93% (inactive) | 
37 | CC1CN(C(=O)CCC(=O)NC2CCN(Cc3ccccc3)CC2)c2ccccc2O1 (stereo not given) |  | 23.1 µM (active)
38 | CCc1cccc(NC(=O)c2cc(-c3ccccc3)n[nH]2)c1 | -27.1% (inactive) | 
39 | CCN(C(=O)COC(=O)c1cc(S(=O)(=O)N2CCc3ccccc32)ccc1OC)C1CCS(=O)(=O)C1 (stereo not given) | 1.42% (inactive) | 
40 | COc1ccc(C(=O)OCC(=O)c2ccc(Cl)s2)c(OC)c1OC | -13.5% (inactive) | 
41 | O=C(OCc1cc(Cl)ccc1OC(F)F)c1cccnc1 | 6.56% (inactive) | 
42 | O=C(Cc1ccc([N+](=O)[O-])cc1)Nc1ccc(C(=O)N2CCOCC2)cc1 | -29% (inactive) | 
43 | OCC1(CO)CC2(C1)CC(CO)(CO)C2 | 17.5% (inactive) | 
44 | Cc1ccc(CNC(=O)CSc2c(C)cnc3c2c(=O)n(C)c(=O)n3C)cc1 | 2.07% (inactive) | 

Row | SMILES | activity change, negative = growth inhibition | Potency
45 | Fc1ccc2[nH]c3c(N4CCN(Cc5ccc6c(c5)OCO6)CC4)ncnc3c2c1 |  | 2.31 µM (active)
46 | CC(C)Oc1ccc(Cc2n[nH]c(=S)n2Cc2ccccc2)cc1Cl | -11.9% (inactive) | 
47 | Cc1ccc(S(=O)(=O)Oc2ccc(/C=N/NC(=O)c3c(Cl)cnn3C)cc2)cc1 | -25% (inactive) | 
48 | COc1cccc(NC(=O)CSc2nnc(-c3cccnc3)o2)c1 | -1.45% (inactive) | 
49 | C=C1C=C(C(F)F)n2ncc(C(=O)NCCc3ccccc3OC)c2N1 |  | 15.8 µM (active)
50 | O=C(CN1CCN(c2ccccc2)CC1)Nc1ccc(F)cc1 | 4.73% (inactive) | 
51 | CC(=O)c1sc(N/N=C\c2ccc(C)cc2)nc1C | -16.8% (inactive) | 
52 | O=C(C[C@H]1C[C@@H]2c3cc(NC(=O)C4CCC4)ccc3O[C@@H]2[C@H](CO)O1)NC1CCCCC1 | 28.7% (inactive) | 
53 | COC(=O)C1=C[C@@H](C(=O)OC)[C@@H]2C3=C(C(=O)[C@]2(C)NC(=O)c2ccccc2)[C@H](C)n2c(=O)n(C)c(=O)n2[C@@H]3C1 | 0.582% (inactive) | 
54 | Cc1nc2ccc(S(=O)(=O)N(C)CC(=O)NC(C)c3ccccc3)cc2s1 (stereo not given) | -11.6% (inactive) | 
55 | Cc1ccc(-n2ncc3c(N4CCN(c5ccc(F)cc5)CC4)ncnc32)c(C)c1 |  | 11.6 µM (active)
56 | Cc1cccc(NC(=O)C2CCCN2S(=O)(=O)c2cccc3nsnc23)c1C (stereo not given) | -20.7% (inactive) | 
57 | CC(C)(C)c1cc(P(=O)(c2ccccc2)c2ccccc2)ccc1O | -13.8% (inactive) | 
58 | Cc1ccn(CC(=O)NC2CCCN(Cc3ccccc3F)C2)n1 (stereo not given) | 6.73% (inactive) | 
59 | COc1cccc(NC(=O)C2(C)CCN2Cc2ccccc2Cl)c1 (stereo not given) |  | 25.9 µM (active)
60 | CCOC(=O)c1c(N)n(-c2cccc(C)c2C)c2nc3ccccc3nc12 | 3.51% (inactive) | 
61 | CCCOc1ccc(F)cc1-c1cc(C(=O)NCc2ccc(F)cc2)[nH]n1 |  | 14.6 µM (active)
62 | CCC(C)(C)NC(=O)C(c1ccc(O)cc1)N(Cc1ccco1)C(=O)CCC(=O)Nc1ccccn1 (stereo not given) | -11.3% (inactive) | 
63 | S=c1ccc2ccccc2[nH]1 |  | 13 µM (active)
64 | CN(C(=O)CC1C(=O)NCCN1Cc1ccc2ccccc2c1)C1CCOCC1 (stereo not given) | 5.07% (inactive) | 
65 | O=C(NN=Cc1ccc([N+](=O)[O-])cc1)C1CC1 | -7.32% (inactive) | 
